# Laboratory results published in the OligoGym collection.
# Molecular target: TMEM109
# Assay: pooled miR-30 sensor sort-seq; sequence = guide strand
# Details: shRNA
# Note: reference of the scale not given here.
row,Sequence,sensor-assay potency score (higher = more potent)
1,TTTGGTATGACACTGGCGGTGT,0.696
2,TTTAAAACCAACCAAGCACTGA,-0.265
3,TGTGATTCCACATCAAACCTGA,0.855
4,TCTGGGTCAAGACATCAACTGG,-1.37
5,TCCCTCGCACAGATCGACCTAT,-0.902
6,TGGGTCAAGACATCAACTGGGG,-0.224
7,TTGAACACATGCTTTCCCCATG,-0.916
8,TTCCACATCAAACCTGAACAGT,-0.603
9,TTTGAACACATGCTTTCCCCAT,-0.568
10,TCGCACAGATCGACCTATCTGG,-0.204
11,TTTCTCTGTTTCTCTTGGCTAG,-0.388
12,TATTCTTCACATCATGTGCCAA,-0.456

# Molecular target: TMEM110
# Assay: as above
# Details: shRNA
row,Sequence,sensor-assay potency score (higher = more potent)
1,TAAGTCACAGTAGTCTGGGGGC,0.0391
2,TTCAGTGAGATCTGCTAGGTAT,0.113
3,TTTGTAGTGCAACTGAATGGGG,-0.728
4,TTTAAGTCACAGTAGTCTGGGG,0.109
5,TTGGAAGTGTCTAAAAACCATA,-1.5
6,TTAAGTCACAGTAGTCTGGGGG,-0.231
7,TTCTAGCTTAGCTTTCGTCTTC,-0.0536
8,TTTTAAGTCACAGTAGTCTGGG,0.293
9,TTGTAGTGCAACTGAATGGGGA,-0.276
10,TTTTTAAGTCACAGTAGTCTGG,-0.583
11,TTCTTCTAGCTTAGCTTTCGTC,-0.864
12,TTAGCTTTCGTCTTCCCCTTTC,-0.779

# Molecular target: TMEM117
# Assay: as above
# Details: shRNA
row,Sequence,sensor-assay potency score (higher = more potent)
1,TTGAACATCAGATACATGGGTC,0.48
2,ATTTACATCAACATCTCCCATG,-0.907
3,TATCAGTGACCATCCAAGCTGT,-0.461
4,TTTCACTGTATATATCTTCTGC,-0.0324
5,TTAGTGTGATTGGACCTCCATT,-1.69
6,TTTGTCTTGATTCTCCATGCGT,-0.0154
7,TTGTCTTGATTCTCCATGCGTG,-0.601
8,TATTACTGAATTTTGCATCTGT,1.08
9,TACATCAACATCTCCCATGAAA,-1.02
10,TTGAAGTCAGACCTGATGCAAA,-0.838
11,TTAATCGGAGCAACTGACCAAA,-0.0675
12,TAGTAGATTCGTTCAACTGTGA,0.105

# Molecular target: TMEM130
# Assay: as above
# Details: shRNA
row,Sequence,sensor-assay potency score (higher = more potent)
1,TTGCCAGTAAGCACCAGCGGGG,-1.3
2,TAGAGAAACAAGGCGGTCTTGA,0.529
3,ATAGTTATAATAGACCACGGAG,-0.516
